Records with an inconclusive call do not appear. Calls of active or inactive are those of the source. Cut-off read from the data, not from the text of the source, unless noted: active = inhibition above about 80%; inactive = the rest.
How the values were obtained:
[1] = growth inhibition of DIPG glioma cells, dose response, cell-based, SU-DIPG-XIII, MIPE5.0, CellTiter-Glo, qHTS (AID 1347064; cut-off not given, nearly all actives have AC50 up to about 23 µM;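 note: cells exposed to compound for 48 hours before the viability read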); conditions: SU-DIPG-XIII viability, CellTiter-Glo ATP luminescence
[2] = viability loss in pontine glioma line – cell-based, SU-DIPG-XXV, MIPE5.0, CellTiter-Glo, qHTS, dose response (AID 1347065; cut-off not given, nearly all actives have AC50 up to about 26 µM;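 note: cells exposed to compound for 48 hours before ATP readout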); conditions: CellTiter-Glo ATP luminescence
[3] = JHH-DIPG-1 glioma cell viability, MIPE5.0 library, CellTiter-Glo luminescence, qHTS (AID 1347067; cut-off not given, nearly all actives have AC50 up to about 26 µM;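 note: cells exposed to compound for 48 hours before readout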); conditions: JHH-DIPG-1 glioma viability, CellTiter-Glo ATP luminescence
[4] = SU-DIPG-XXV glioma cell viability, MIPE5.0 library, qHTS (AID 1347068; cut-off not given, nearly all actives have IC50 up to about 30 µM;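 note: cells exposed to compound for 48 hours before viability readout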)
[5] = LFS_MB_P medulloblastoma growth inhibition, cell-based, chromothripsis tumors, cisplatin or BGB combos (AID 1671449); conditions: LFS_MB_P medulloblastoma cells;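 note: cells exposed for 96 hours; 0% = vehicle DMSO and 100% = killing by high DMSO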
[6] = HDN33 neuroblastoma growth inhibition, cell-based, chromothripsis tumors, cisplatin or BGB combos (AID 1671450); conditions: HDN33 neuroblastoma cells, stronger effect = higher value;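 note: cells exposed to compound for four days; 0% = vehicle DMSO and 100% = cell killing by high DMSO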
[7] = ICB984 medulloblastoma cell growth inhibition, synergistic combos for chromothripsis tumors, cisplatin or BGB combos (AID 1671451; call rule not given here;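 note: cells exposed for 96 hours before readout; 0% = vehicle DMSO and 100% = killing by high DMSO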); conditions: ICB984 medulloblastoma cells, drug combinations, stronger effect = higher value
[8] = LFS_MB_1R medulloblastoma cell growth inhibition, synergistic combos for chromothripsis tumors, cisplatin or BGB combos (AID 1671452); conditions: LFS_MB_1R medulloblastoma cells, stronger effect = higher value;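 note: cells exposed for 96 hours before readout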
[9] = HTB85 osteosarcoma cell growth inhibition, synergistic combos for chromothripsis tumors, BGB or cisplatin IC20 combos (AID 1671453); conditions: HTB85 osteosarcoma cells, drug combinations, stronger effect = higher value;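 note: cells exposed for 96 hours before readout; 0% = vehicle DMSO and 100% = high DMSO killing control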
[10] = CRL2098 osteosarcoma cell growth inhibition, synergistic combos for chromothripsis tumors, BGB or cisplatin IC20 combos (AID 1671454); conditions: CRL2098 osteosarcoma cells, drug combinations, stronger effect = higher value;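 note: cells exposed for 96 h before readout; 0% = vehicle DMSO and 100% = killing by high DMSO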
[11] = HD-MB03 medulloblastoma cell growth inhibition, synergistic combos for chromothripsis tumors, BGB or cisplatin IC20 combos (AID 1671455; in the data active = inhibition above about 83%;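 note: 0% = vehicle DMSO and 100% = high DMSO as cytotoxic control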); conditions: HD-MB03 medulloblastoma cells, stronger effect = higher value
[12] = UWB1.289 ovarian carcinoma cell growth inhibition, synergistic combos for chromothripsis tumors, BGB or cisplatin combos (AID 1671456); conditions: UWB1.289 ovarian carcinoma cells, stronger effect = higher value;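 note: cells exposed to compound for four days; 0% = vehicle DMSO and 100% = killing by high DMSO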
[13] = LFS_MB_2R medulloblastoma cell growth inhibition, synergistic combos for chromothripsis tumors, cisplatin combos (AID 1671457); conditions: LFS_MB_2R medulloblastoma cells, stronger effect = higher value;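 note: cells exposed to compound for four days before readout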
[14] = MDA-MB-436 breast carcinoma cell growth inhibition, synergistic combos for chromothripsis tumors, BGB or cisplatin combos (AID 1671458; call rule not given here;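 note: cells exposed for 96 hours; 0% = vehicle DMSO and 100% = killing by high DMSO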); conditions: MDA-MB-436 breast carcinoma growth inhibition, drug combinations, stronger effect = higher value
[15] = UWB1.289_BRCA1 ovarian cancer growth, cell-based, BGB or cisplatin combinations (AID 1671459); conditions: UWB1.289 BRCA1 ovarian carcinoma, drug combinations, stronger effect = higher value
[16] = human astrocyte viability loss, single and combined drugs, cytotoxicity control for chromothriptic childhood tumor combination screen, cell-based, BGB or cisplatin IC20 combos (AID 1671460); conditions: Human astrocytes, drug combinations, stronger effect = higher value;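 note: cells exposed to compounds for 96 hours before viability readout; 0% = vehicle and 100% = killing control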
[17] = growth inhibition of BT084 medulloblastoma cells, cell-based, ICGC_MB145, cisplatin and BGB IC40 combos (AID 1671461); conditions: drug combinations, stronger effect = higher value;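 note: cells exposed to drugs for 96 hours; 0% = vehicle DMSO and 100% = high DMSO full killing control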
[18] = growth inhibition of RCMB18 medulloblastoma cells, cell-based, cisplatin and BGB IC40 combos (AID 1671462); conditions: stronger effect = higher value;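 note: cells exposed to compound for four days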
[19] = growth inhibition of CRL1545 osteosarcoma cells, cell-based, cisplatin and BGB IC20 combos (AID 1671464); conditions: stronger effect = higher value;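 note: cells exposed to compound for 96 hours before readout; 0% = vehicle DMSO and 100% = high DMSO killing control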
[20] = measured here: combination with BGB IC40, at 0.05 µM
[21] = measured here: with BGB IC20 combination, at 0.5 µM
[22] = measured here: with cisplatin IC20 combination, at 0.5 µM
[23] = measured here: combination with cisplatin, at 0.5 µM
[24] = measured here: combination with cisplatin, at 5 µM

c1cc(Nc2cc(C3CC3)[nH]n2)nc(Nc2ccc3nc[nH]c3c2)n1
AC50 [1]: 0.468 µM (active)
AC50 [2]: 0.59 µM (active)
AC50 [3]: 0.742 µM (active)
IC50 [4]: 1.48 µM (active)
inhibition ([5]; at 0.5 µM, stronger effect = higher value): -28.9% (inactive)
inhibition ([5]; measured here: combination with BGB IC20, at 0.005 µM): -28.7%
inhibition ([5]; measured here: combination with BGB IC40, at 0.005 µM): 66.9%
inhibition [5, 20]: 3.2%
inhibition ([5]; measured here: combination with cisplatin, at 0.5 µM, stronger effect = higher value): -45.7%
inhibition ([5]; measured here: combination with cisplatin, at 5 µM, stronger effect = higher value): 97.7%
inhibition ([6]; BGB combo, at 5 µM): 80.3%
inhibition ([6]; at 0.5 µM): 13.6% (inactive)
inhibition ([6]; cisplatin combo, at 5 µM): 56.8%
inhibition [6, 21]: 15.5%
inhibition [6, 22]: 11.8%
inhibition ([6]; single agent, at 5 µM): 65%
inhibition ([7]; BGB IC20 combo, at 0.005 µM): 91.8%
inhibition ([7]; BGB IC40 combo, at 0.005 µM): 91.5%
inhibition ([7]; BGB IC40 combo, at 0.05 µM): 101%
inhibition ([7]; at 0.5 µM): -13.7% (inactive)
inhibition ([7]; cisplatin combo, at 0.05 µM): 102%
inhibition ([7]; cisplatin combo, at 0.5 µM): -28%
inhibition ([7]; cisplatin combo, at 5 µM): -12.8%
inhibition ([7]; measured here: 5 uM single agent, at 5 µM): -7.27%
inhibition ([8]; at 0.5 µM): 96.2% (active)
inhibition [8, 20]: 10.7%
inhibition [8, 23]: 97.7%
inhibition [8, 24]: 98.3%
inhibition ([9]; at 0.5 µM): 92.1% (active)
inhibition ([9]; measured here: with BGB IC20, at 0.5 µM): 97.4%
inhibition ([9]; measured here: with BGB IC20, at 5 µM): 98.4%
inhibition ([9]; measured here: with cisplatin IC20, at 0.5 µM): 83.5%
inhibition ([9]; measured here: with cisplatin IC20, at 5 µM): 99.3%
inhibition ([9]; single agent, at 5 µM): 99.5%
inhibition ([10]; at 0.5 µM): 28.9% (inactive)
inhibition ([10]; measured here: combination with BGB at IC20, at 0.5 µM): 57.3%
inhibition ([10]; measured here: combination with cisplatin at IC20, at 0.5 µM): 27.4%
inhibition ([11]; at 0.5 µM): 31.9% (inactive)
inhibition ([11]; measured here: combo with BGB at IC20, at 0.5 µM): 43.7%
inhibition ([11]; measured here: combo with cisplatin at IC20, at 0.5 µM): 6.87%
inhibition ([12]; at 0.5 µM): 67.4% (inactive)
inhibition ([12]; measured here: inhibition with BGB combination, at 0.05 µM): 37.1%
inhibition ([12]; measured here: inhibition with cisplatin combination, at 0.05 µM): -9.86%
inhibition ([13]; at 0.5 µM): 80.7% (active)
inhibition [13, 23]: 87.3%
inhibition [13, 24]: 91.1%
inhibition ([14]; at 0.5 µM): 23.1% (inactive)
inhibition ([14]; measured here: BGB combination, at 0.5 µM): 22.4%
inhibition ([14]; measured here: BGB combination, at 5 µM): 75.1%
inhibition ([14]; measured here: cisplatin combination, at 0.5 µM): 5.08%
inhibition ([14]; measured here: cisplatin combination, at 5 µM): 88.8%
inhibition ([15]; BGB combination, concentration series, at 5 µM): 73.5%
inhibition ([15]; at 0.5 µM): 79.3% (inactive)
inhibition ([15]; cisplatin combination, concentration series, at 5 µM): 72.2%
inhibition ([16]; at 0.5 µM): 14.6% (inactive)
inhibition ([16]; measured here: combo with BGB IC20, at 0.5 µM): 33.6%
inhibition ([16]; measured here: combo with cisplatin IC20, at 0.5 µM): -4.62%
inhibition ([17]; at 0.5 µM): 44.8% (inactive)
inhibition ([17]; cisplatin combination, at 0.5 µM): 31.8%
inhibition ([17]; cisplatin combination, at 5 µM): -81%
inhibition ([17]; measured here: BGB IC40 combination 0.05 uM, at 0.05 µM): -10.1%
inhibition ([17]; single agent, at 5 µM): 22.9%
inhibition ([18]; at 0.5 µM): 73.8% (inactive)
inhibition ([18]; cisplatin combo, at 5 µM): 83.5%
inhibition ([18]; measured here: BGB IC40 combination, at 0.05 µM): 22.4%
inhibition [18, 23]: 76.4%
inhibition ([18]; single agent, at 5 µM): 84.3%
inhibition ([19]; at 0.5 µM): -7.32% (inactive)
inhibition [19, 21]: -9.54%
inhibition [19, 22]: -7.92%
inhibition ([19]; single agent, at 0.05 µM): -26.3%
inhibition ([19]; single agent, at 5 µM): 81.3%

— PubChem BioAssay
